Results filed as inconclusive are left out. The source made the active and inactive calls. Calls come from the whole dose curve; as a rule, active = well fitted cell-killing curve with a large enough effect; inconclusive = small, poorly fitted or top-dose-only effect, or effect the other way; inactive = flat fitted curve, though single readings scatter.
Assays:
Assay in all cases: Primary qHTS to identify gynecologic anti-cancer compounds using libraries of approved drugs and bioactive compounds (AID 1345084); note: nearly all actives have a fitted effect of over 55% in size
C33A = details: Gynecologic cancer cell panel viability, ATPlite luminescence, 48 h; series mostly up to 57.5 µM
In short: (§1)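 Cell viability after 48 h drug treatment, ATPlite luminescence readout; five doses.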

CAOV3 = details: Gynecologic cancer cell panel viability, ATPlite luminescence, 48 h; series mostly up to 57.5 µM
In short: as §1

CASKI = details: Gynecologic cancer cell panel viability, ATPlite luminescence, 48 h; series mostly up to 57.5 µM
In short: as §1

Es-2 = details: Gynecologic cancer cell panel viability, ATPlite luminescence, 48 h; series mostly up to 57.5 µM
In short: as §1

HeLa = details: Gynecologic cancer cell panel viability, ATPlite luminescence, 48 h; series mostly up to 57.5 µM
In short: as §1

Hek293T = details: Gynecologic cancer cell panel viability, ATPlite luminescence, 48 h, control line for the selectivity index; series mostly up to 57.5 µM
In short: as §1

JEG-3 = details: Gynecologic cancer cell panel viability, ATPlite luminescence, 48 h; series mostly up to 57.5 µM
In short: as §1

OV90 = details: Gynecologic cancer cell panel viability, ATPlite luminescence, 48 h; series mostly up to 57.5 µM
In short: as §1

PA-1 = details: Gynecologic cancer cell panel viability, ATPlite luminescence, 48 h; series mostly up to 57.5 µM
In short: as §1

Tov-21-G = details: Gynecologic cancer cell panel viability, ATPlite luminescence, 48 h; series mostly up to 57.5 µM
In short: as §1

Tov112D = details: Gynecologic cancer cell panel viability, ATPlite luminescence, 48 h; series mostly up to 57.5 µM
In short: as §1
% is set by controls: 0 for no effect and ±100 for the full control effect.

CC1C2=CC(=O)OC2(O)CC2C1C(OC(=O)c1ccccc1)C(OC(=O)c1ccccc1)C1(O)C2(C)CCC(O)C1(C)C(=O)O (configuration not stated)
inactive: Potency (C33A) | Potency (CAOV3) | outcome (CASKI) | Potency (Es-2) | Potency (HeLa) | Potency (Hek293T) | Potency (JEG-3) | Potency (OV90) | Potency (PA-1) | Potency (Tov-21-G) | Potency (Tov112D)

NC(=O)NCCCC(NC(=O)Cc1ccccc1)C(=O)O (configuration not stated)
inactive: Potency (C33A) | Potency (CAOV3) | outcome (CASKI) | Potency (Es-2) | Potency (HeLa) | Potency (Hek293T) | Potency (JEG-3) | Potency (OV90) | Potency (PA-1) | Potency (Tov-21-G) | Potency (Tov112D)

OC[C@H]1O[C@@H](Oc2cc(O)cc(-c3cc4ccc(O[C@@H]5O[C@H](CO)[C@@H](O)[C@H](O)[C@H]5O)cc4o3)c2)[C@H](O)[C@@H](O)[C@@H]1O
inactive: Potency (C33A) | Potency (CAOV3) | outcome (CASKI) | Potency (Es-2) | Potency (HeLa) | Potency (Hek293T) | Potency (JEG-3) | Potency (OV90) | Potency (PA-1) | Potency (Tov-21-G) | Potency (Tov112D)

C/C=C(\C)C(=O)OC[C@H]1O[C@@H](O[C@H]2[C@@H](O[C@H]3O[C@H](CO)[C@@H](O)[C@H](O)[C@H]3O[C@@H]3O[C@H](CO)[C@@H](O)[C@H](O)[C@H]3O)O[C@H](COC(=O)/C(C)=C/C)[C@@H](O)[C@@H]2O)[C@H](O)[C@@H](O)[C@@H]1O
inactive: activity change, negative = cytotoxicity (C33A) 7.95% [at 11.6 µM] | activity change, negative = cytotoxicity (CAOV3) 13.6% [at 11.6 µM] | activity change, negative = cytotoxicity (CASKI) -6.51% [at 11.6 µM] | activity change, negative = cytotoxicity (Es-2) -0.184% [at 11.6 µM] | activity change, negative = cytotoxicity (HeLa) -3.59% [at 11.6 µM] | activity change, negative = cytotoxicity (Hek293T) 2.97% [at 11.6 µM] | activity change, negative = cytotoxicity (JEG-3) -0.345% [at 11.6 µM] | activity change, negative = cytotoxicity (OV90) 4.16% [at 11.6 µM] | activity change, negative = cytotoxicity (PA-1) 4.96% [at 11.6 µM] | activity change, negative = cytotoxicity (Tov-21-G) -10% [at 11.6 µM] | activity change, negative = cytotoxicity (Tov112D) -8.88% [at 11.6 µM]

C/C=C/C=C/C=C/C(=O)OC1C=C2C(O)OC(=O)[C@]2(O)[C@@]2(C)CCCC(C)(C)[C@H]12 (some centres not stated)
inactive: Potency (C33A) | Potency (CAOV3) | outcome (CASKI) | Potency (Es-2) | Potency (HeLa) | Potency (Hek293T) | Potency (JEG-3) | Potency (OV90) | Potency (PA-1) | Potency (Tov-21-G) | Potency (Tov112D)

CC(=O)OC12CC(C)C(O)C1/C=C(/COC1OC(CO)C(O)C(O)C1O)CCC1C(/C=C(\C)C2=O)C1(C)C (configuration not stated)
inactive: Potency (C33A) | Potency (CAOV3) | outcome (CASKI) | Potency (Es-2) | Potency (HeLa) | Potency (Hek293T) | Potency (JEG-3) | Potency (OV90) | Potency (PA-1) | Potency (Tov-21-G) | Potency (Tov112D)

CC1=CC[C@@]2(C)CC[C@@](O)(C(C)C)[C@@H]2[C@@H](O)C1
inactive: Potency (C33A) | Potency (CAOV3) | outcome (CASKI) | Potency (Es-2) | Potency (HeLa) | Potency (Hek293T) | Potency (JEG-3) | Potency (OV90) | Potency (PA-1) | Potency (Tov-21-G) | Potency (Tov112D)

C=CC(C)(O)C1CC2C3(C)CCCC(C)(C)C3C(O)C(O)C2(C)O1 (configuration not stated)
inactive: Potency (C33A) | Potency (CAOV3) | outcome (CASKI) | Potency (Es-2) | Potency (HeLa) | Potency (Hek293T) | Potency (JEG-3) | Potency (OV90) | Potency (PA-1) | Potency (Tov-21-G) | Potency (Tov112D)

COc1cc(Nc2ccc([N+](=O)[O-])cc2C(=O)O)cc2ccccc12
inactive: Potency (C33A) | Potency (CAOV3) | outcome (CASKI) | Potency (Es-2) | Potency (HeLa) | Potency (Hek293T) | Potency (JEG-3) | Potency (OV90) | Potency (PA-1) | Potency (Tov-21-G) | Potency (Tov112D)

Cc1ccc(-c2c(-c3nn(C)c4ncnc(N5CCC(N6CCCCC6)C5)c34)cnn2C)cc1 (configuration not stated)
inactive: Potency (C33A) | Potency (CAOV3) | outcome (CASKI) | Potency (Es-2) | Potency (HeLa) | Potency (Hek293T) | Potency (JEG-3) | Potency (OV90) | Potency (PA-1) | Potency (Tov-21-G) | Potency (Tov112D)

C[C@]1(C2CCCC2)Cc2cc(OCC(=O)O)c(Cl)c(Cl)c2C1=O
inactive: Potency (C33A) | Potency (CAOV3) | outcome (CASKI) | Potency (Es-2) | Potency (HeLa) | Potency (Hek293T) | Potency (JEG-3) | Potency (OV90) | Potency (PA-1) | Potency (Tov-21-G) | Potency (Tov112D)

CCOC(=O)COc1ccc2c(c1)C[C@@H](NC[C@H](O)c1cccc(Cl)c1)CC2
inactive: Potency (C33A) | Potency (CAOV3) | outcome (CASKI) | Potency (Es-2) | Potency (HeLa) | Potency (Hek293T) | Potency (JEG-3) | Potency (OV90) | Potency (PA-1) | Potency (Tov-21-G) | Potency (Tov112D)

NC(=O)C(O[C@@H]1O[C@H](CO[C@@H]2O[C@H](CO)[C@@H](O)[C@H](O)[C@H]2O)[C@@H](O)[C@H](O)[C@H]1O)c1ccccc1 (some centres not stated)
inactive: Potency (C33A) | Potency (CAOV3) | outcome (CASKI) | Potency (Es-2) | Potency (HeLa) | Potency (Hek293T) | Potency (JEG-3) | Potency (OV90) | Potency (PA-1) | Potency (Tov-21-G) | Potency (Tov112D)

O=C(/C=C/c1ccccc1)OC[C@H]1O[C@@H](OC(=O)c2cc(O)c(O)c(O)c2)[C@H](O)[C@@H](O)[C@@H]1O
inactive: Potency (C33A) | Potency (CAOV3) | outcome (CASKI) | Potency (Es-2) | Potency (HeLa) | Potency (Hek293T) | Potency (JEG-3) | Potency (OV90) | Potency (PA-1) | Potency (Tov-21-G) | Potency (Tov112D)

C[C@@H]1CCC2C(C)(C)[C@H](O)[C@H](O)C[C@]2(C)[C@@]12Cc1c(O)cc3c(c1O2)CN(CCCC(=O)O)C3=O (some centres not stated)
inactive: Potency (C33A) | Potency (CAOV3) | outcome (CASKI) | Potency (Es-2) | Potency (HeLa) | Potency (Hek293T) | Potency (JEG-3) | Potency (OV90) | Potency (PA-1) | Potency (Tov-21-G) | Potency (Tov112D)

C=C(CO)C(=O)O[C@H]1C[C@@]23O[C@@H]2CC/C(=C/[C@H]2OC(=O)C(=C)[C@H]12)CO[C@H]3O
inactive: Potency (C33A) | Potency (CAOV3) | outcome (CASKI) | Potency (Es-2) | Potency (HeLa) | Potency (Hek293T) | Potency (JEG-3) | Potency (OV90) | Potency (PA-1) | Potency (Tov-21-G) | Potency (Tov112D)

CC1=CC(=O)CC(C)(C)[C@@]1(O)/C=C/C(C)O[C@@H]1O[C@H](CO)[C@@H](O)[C@H](O)[C@H]1O (some centres not stated)
inactive: Potency (C33A) | Potency (CAOV3) | outcome (CASKI) | Potency (Es-2) | Potency (HeLa) | Potency (Hek293T) | Potency (JEG-3) | Potency (OV90) | Potency (PA-1) | Potency (Tov-21-G) | Potency (Tov112D)

From PubChem BioAssay (NCATS)
